From PubChem BioAssay
Shown are actives, neighbours in structure and some others; about 18% of the full set was active somewhere.
DT40 TDP1 no CPT: qHTS for Inhibitors of human tyrosyl-DNA phosphodiesterase 1 (TDP1): qHTS in cells in absence of CPT | DT40 Tdp1-/- hTDP1 cells, no CPT, ATP luminescence, 48 h | hit rate 15% among 420,000 | Potency, µM (titrated, usually from 46.2 µM), without a hit: at the highest dose activity change, negative = growth inhibition, usual class: inhibitors; also: potency is read from the fitted curve at half-maximal effect; nearly all actives have a fitted effect of over 55% in size
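Growth kinetics read by CellTiter-Glo luminescence after ≥48 hr at 37 °C. Cells: DT40 Tdp1-/- stably carrying human TDP1, 400 per well, compound exposure in the absence of CPT (DMSO vehicle).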
LDHA inh: inhibitors of human lactate dehydrogenase A | P00338 | purified LDHA, NADH/diaphorase-resazurin fluorescence; active compounds read low | activity change, % (values are at about 110 or 230 µM) | hit rate 0.15% among 480,000 | AID 1347041; in the data active = activity change below about -30%; inconclusive = mostly about -25% to -30%;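 also: plate controls were DMSO wells for no effect and wells without enzyme for full effect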
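Enzyme activity of human lactate dehydrogenase 5 (2 nM; 0.06 mM NADH, 0.2 mM pyruvate, 5 min, RT) is measured via a resazurin/diaphorase fluorescence readout of residual NADH.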
RORgamma inh: inhibitors of mouse ROR gamma transcriptional activity | Drosophila S2 Gal4-RORgamma UAS-luciferase reporter, 20 h | Potency, µM (highest dose often 53.6 µM), without a hit: at the highest dose activity change, negative = inhibition, most hits filed as inhibitors | hit rate 5.4% among 310,000 | AID 2551; also: potency is read from the fitted curve at half-maximal effect; nearly all actives have a fitted effect of over 60% in size
Target sequence (P51450 whole entry, looked up, the tested form may be a part): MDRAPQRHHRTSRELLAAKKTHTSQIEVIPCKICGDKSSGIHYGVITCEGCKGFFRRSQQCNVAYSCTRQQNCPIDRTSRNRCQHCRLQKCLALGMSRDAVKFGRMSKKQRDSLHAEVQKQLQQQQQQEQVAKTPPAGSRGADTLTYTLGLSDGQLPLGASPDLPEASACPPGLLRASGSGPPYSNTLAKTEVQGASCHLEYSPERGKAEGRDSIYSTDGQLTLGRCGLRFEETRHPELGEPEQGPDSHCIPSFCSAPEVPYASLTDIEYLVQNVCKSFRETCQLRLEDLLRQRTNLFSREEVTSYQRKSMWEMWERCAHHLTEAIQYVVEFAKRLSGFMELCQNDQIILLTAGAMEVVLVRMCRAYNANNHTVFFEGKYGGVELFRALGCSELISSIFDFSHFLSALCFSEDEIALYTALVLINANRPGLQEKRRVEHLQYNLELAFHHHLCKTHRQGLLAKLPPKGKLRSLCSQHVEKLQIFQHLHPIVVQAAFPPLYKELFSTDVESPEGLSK
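Luciferase reporter read in Schneider cells carrying Gal4-RORγ (mouse) and UAS-Photinus luciferase; cells given compound 1 h before 700 uM copper sulfate induction, then incubated 20 h at ambient temperature.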
VP16 counter: Gal4-VP16 reporter inhibition counter-screen | Drosophila S2 Gal4-VP16 UAS-luciferase, luminescence, 20 h | Potency, µM (series often up to 53.6 µM), for the others: at the top dose activity, negative = inhibition, actives largely listed as inhibitors | hit rate 3.5% among 310,000 | AID 2546;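 also: Gal4-VP16 expression switched on by copper sulfate through the metallothionein promoter; potency is read from the fitted curve at half-maximal effect; nearly all actives have a fitted effect of over 50% in size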
TDP1 cell CPT: DT40-hTDP1 cell growth loss with CPT. chicken DT40 Tdp1-/-;hTDP1 cells + 20 nM CPT, ATP luminescence, 48 h. Potency, µM (titrated, usually from 46.2 µM), for inactives: top-dose activity change, negative = growth inhibition, hits mostly inhibitors. hit rate 12% among 420,000; also: potency is read from the fitted curve at half-maximal effect; nearly all actives have a fitted effect of over 55% in size
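Cell growth measured by CellTiter-Glo luminescence after a minimum 48 h, 37 C compound exposure with 20 nM CPT in Tdp1-knockout DT40 cells stably expressing hTDP1, seeded 400/well; qHTS titration format.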
IL-1B inflam inh: inhibitors of inflammasome signaling (IL-1 beta secretion); AID 743279; activity change, % at 57.5 µM; hit rate 4.7% among 360,000; THP-1 LPS/ATP IL-1B secretion, AlphaLISA, 16 h; active compounds read low; in the data active = activity change below about -50%; inconclusive = mostly about -30% to -49%
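Secreted IL-1B measured by AlphaLISA bead assay after 16 h compound exposure of THP-1 cells; compounds (final up to 57.5 uM) added 1 h before LPS (250 ng/mL) and ATP (1.25 mM) stimulation; lower signal means less secretion.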
The depositor's hits bear a star; ? = inconclusive; . = not tested or not shown; [ ] = another dose, or the depositor's remark. Unless noted, calls follow the shape of the dose curve; as a rule, active = well fitted curve in the direction sought with a large enough effect; inconclusive = small, poorly fitted or top-dose-only effect, or another doubt; inactive = no such curve, though single readings can be large; an effect the other way counts as inactive or inconclusive. Unless noted, % is scaled to controls: 0 for no effect and ±100 for the full control effect.

SMILES | DT40 TDP1 no CPT | LDHA inh | RORgamma inh | VP16 counter | TDP1 cell CPT | IL-1B inflam inh
S=C1SCN(Cc2ccccn2)CN1Cc1ccco1 | 5.8µM* | 3 | ? | -5% | 6.5µM* | 0
CC(C)NC(=O)c1ccc(COc2cc(Cl)ccc2Cl)o1 | 21µM* | -4 | 1% | 3% | -30% | -62*
Nc1ccccc1N=Nc1ccccc1N | -28% | 1 | 10µM* | ? | ? | -6
Cc1ccc(S(=O)(=O)N2CCC(C(=O)NCc3cnn(-c4ccccc4)c3)CC2)cc1 | . | -20 | . | . | . | .
Cc1ccc(N(C)C(=O)c2cnc(N3CCOCC3)c3ccccc23)cc1C | ? | 2 | . | . | 23µM* | .
Cc1cccc(-c2cc(=O)c3cc(NC(=O)c4ccccc4C)ccc3o2)c1 | . | 2 | . | . | . | .
O=C(/C=C/c1c(-c2ccccc2)[nH]c2ccccc12)C(F)(F)F | . | 1 | . | . | . | .
N#C/C(=C\c1ccco1)C(=O)NC1CCCCC1 | . | -1 | . | . | . | .
Cc1ccc(NC(=O)CSc2nnc3n(CC(C)C)c(=O)c4cc(F)ccc4n23)c(C)c1 | . | -7 | . | . | . | .
CN1CC[C@]2(CCN3CCc4c(oc5ccccc45)[C@@H]3C2)N(C)C1=O | 18µM* | -5 | . | . | ? | 25
CCOc1ccccc1NC(=O)CN1C(=O)COc2ccc(S(=O)(=O)N3CCCCCC3)cc21 | 21µM* | -16 | . | . | ? | .
CCN(CC)CCNC(=O)c1cn(-c2ccccc2)nc1-c1cccs1 | -18% | -3 | 23% | 9% | -15% | -21
Nc1cc2c(cc1[N+](=O)[O-])-c1ccccc1C2=NO | 8.2µM* | -7 | . | . | 21µM* | 0
CN1CCN(NC(=S)Nc2ccc(Oc3ccccc3)cc2)CC1 | ? | -2 | ? | -14% | -3% | -4
C=CCn1c(=N)n(CC(=O)c2ccc(Br)s2)c2ccccc21 | 18µM* | -14 | -17% | 25% | ? | -74*
Cc1cc(C(=O)CSc2nnc(C(C)Oc3ccc(F)cc3)o2)c(C)n1CC(F)(F)F (stereo not drawn) | . | 5 | . | . | . | .
CCc1ccc(Cn2c(CNS(=O)(=O)c3ccc(Cl)s3)nc3cccnc32)cc1 | 16µM* | -13 | . | . | 16µM* | .
CCNC(=O)CSc1nc(C)nc2sc3c(c12)CCC3 | . | 5 | . | . | . | .
N#CC1=C(N)Oc2nc(SCc3ccccc3Cl)nc(N)c2C1c1cccc(F)c1 (stereo not drawn) | . | 5 | . | . | . | .
COc1ccccc1-n1cnc2c(c1=O)c1nc3ccccc3nc1n2CCc1ccccc1 | 16µM* | -4 | 6% | -3% | 21µM* | -23
COc1ccccc1N1CCN(CC(=O)Nc2ccnn2Cc2cccc(Cl)c2)CC1 | . | -9 | . | . | . | .
CN(C)c1ccc(/C=C/c2ccc3cc(F)ccc3n2)cc1 | 10µM* | 6 | . | . | ? | .
CCCC(=O)Nc1cc(-c2nc3cc(C)ccc3o2)ccc1C | . | -10 | . | . | . | .
CCOc1cc(C(=O)OCc2cc(=O)n3nc(CC)sc3n2)cc(OCC)c1OCC | ? | 1 | . | . | 18µM* | .
COc1ccc2cnn(CC(=O)Nc3cccc(Cl)c3)c(=O)c2c1OC | . | 17 | . | . | . | .
SMILES | DT40 TDP1 no CPT | LDHA inh | RORgamma inh | VP16 counter | TDP1 cell CPT | IL-1B inflam inh
COc1ccc(Cn2c(C(=O)O)c(CNCc3ccc(C)o3)c3ccc(C)cc32)cc1 | ? | 2 | . | . | ? | .
COc1ccc(NC(=O)c2cccc(N3C(=O)c4cccc([N+](=O)[O-])c4C3=O)c2)cc1 | 17% | -1 | -41% | -9% | -2% | -20
O=C1/C(=C\c2ccc(O)c(O)c2)C(c2ccccc2)=NN1c1ccccc1 | 21µM* | 20 | 19% | -2%[10 µM] | ? | 23
CCCOc1ccc(Br)cc1CSC(=N)N | 2.1µM* | -1 | ? | 13µM* | 6.5µM* | -86*
CC(=O)/C(=N/Nc1ccccc1)N1CCOCC1 | -5% | 2 | -5% | -4%[0.365 µM] | -17% | -12
CCOC(=O)c1ccsc1NC(=O)Cn1nnc(-c2ccccc2)n1 | . | -5 | . | . | . | .
COc1ccccc1CNC(=O)C(C)N1CCC(c2nc3cc(Cl)ccc3s2)CC1 (stereo not drawn) | . | 9 | . | . | . | .
CN(C)C1(C#CCCCCC#CC2(N(C)C)CCCCC2)CCCCC1 | . | 7 | . | . | . | .
Cc1cc(=O)n2c(C(=O)Nc3ccc(C(=O)OC(C)C)cc3)c(C(=O)Nc3ccccc3)sc2n1 | 15µM* | -3 | -2% | -24% | ? | 21
CCOC(=O)/C=C1\Nc2ccccc2OC1=O | 10µM* | 12 | -38% | 12% | 8.2µM* | 5
O=C(NC(=S)Nc1ccccc1Br)C1CCC1 | -2% | -3 | 3.2µM* | 5µM* | -19% | 44
